Our source for the Potency values is ChEMBL document CHEMBL1201862, “PubChem BioAssay data set” (2004).

Each structure is given as a SMILES string.

The species entered for the test is Homo sapiens. Kind of test: Quantitative High-Throughput Screen for Compounds Blocking the Interaction Between CBF-beta and RUNX1 for the Treatment of Acute Myeloid Leukemia: Summary. [Related pubchem assays (depositor defined):AID1477, AID504370, AID504374, AID504375]. It counts as functional.
Regarding `CC1CC(NC(=O)C2C3CCC(O3)C2C(=O)O)CC(C)(C)C1` (centres undefined), the Potency was 112 nM (active). Regarding `O=C(O)CCCC[C@@H]1SC[C@@H]2NC(=O)N[C@@H]21`, the Potency was 1780 nM (active).

For the molecule `O=C(O)CCCC[C@@H]1SC[C@H]2NC(=O)N[C@@H]12`, the Potency is 12600 nM (active).

`CCCCn1c(NS(=O)(=O)c2ccccc2)c(C(=O)OCC)c2nc3ccccc3nc21`: the Potency is 112 nM (active).
